Reference: the supplement of paper PMC10981050
“And” between values parts separate entries of the source, which are not always exact repeats. Identical values can stand only once. Counter-ions that a name gives are not always drawn.

Legend:
Experiment in all cases: cell viability relative to vehicle control; higher = less cytotoxic
Details in all cases: 10 µM
[1] = tested on: K562
How it was run: (§1)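 CRISPR-edited SRSF2 P95 mutant and isogenic wild-type clones of four leukaemia lines were screened against Selleck bioactive, kinase and epigenetic probe libraries, with identity-inconsistent compounds removed. Compounds were acoustically dispensed into 384-well plates at a single 10 µM dose, with 2000 cells in 50 µL medium per well. After 48 h, supernatant was removed and CellTiter-Glo luminescence was read. Viability was expressed as percent of the on-plate DMSO vehicle control, analysed in Genedata Screener.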

[2] = tested on: MARIMO
How it was run: as §1

[3] = tested on: MOLM14
How it was run: as §1

[4] = tested on: OCI-AML2
How it was run: as §1

| SMILES | cell viability ([1]; SRSF2 genotype: SRSF2 P95H/wt) | cell viability ([1]; SRSF2 genotype: SRSF2 wt/wt) | cell viability ([2]; SRSF2 genotype: SRSF2 P95H/wt) | cell viability ([2]; SRSF2 genotype: SRSF2 wt/wt) | cell viability ([3]; SRSF2 genotype: SRSF2 P95H/wt) | cell viability ([3]; SRSF2 genotype: SRSF2 wt/wt) | cell viability ([4]; SRSF2 genotype: P95H/wt) | cell viability ([4]; SRSF2 genotype: wt/wt) |
| --- | --- | --- | --- | --- | --- | --- | --- | --- |
| CC(=O)O[C@H]1C[C@@]2(C)[C@@H](C[C@@H](O)[C@H]3[C@@]4(C)CC[C@@H](O)[C@@H](C)[C@@H]4CC[C@@]32C)/C1=C(\CCC=C(C)C)C(=O)O [Fusidate Sodium] | 101% and 95.3% | 102% | 102% | 104% | 102% | 100% | 94.7% | 108% |
| C1CNCCNCCNCCN1 [Cyclen] | 100% and 102% | 106% | 107% | 111% | 103% | 103% | 105% | 102% |
| C[C@@H](N)[C@H]1CC[C@H](C(=O)Nc2ccncc2)CC1 | 105% and 97.4% | 102% | 93.7% | 94.6% | 97.2% | 96.9% | 85.9% | 91.2% |
| COc1cccc(-c2cc(F)ccc2C2Cc3nc(N)nc(C)c3C(=O)N2)n1 (stereo unspecified) | 21.2% and 27.1% | 24% | 29.6% | 24.7% | 1.82% | 3% | 15.3% | 19.9% |
| CC(=NNC(=S)N1CCC1)c1ccccn1 | 20.3% and 23% | 23.7% | 7.26% | 11.4% | 1.22% | 0.64% | 11% | 9.98% |
| COc1cc(N2CCC(N3CCN(C)CC3)CC2)ccc1Nc1ncc(Cl)c(Nc2ccccc2S(=O)(=O)C(C)C)n1 | 78.8% and 75.5% | 72.5% | 36.4% | 30.1% | 7.58% | 12.7% | 7.82% | 16.6% |
| C=Cc1c(C)c2cc3nc(cc4[nH]c(cc5nc(cc1[nH]2)C(C)=C5CCC(=O)O)c(CCC(=O)OC)c4C)C1(C)C3=CC=C(C(=O)OC)C1C(=O)OC (stereo unspecified) [Verteporfin (Visudyne)] | 68.3% and 75.3% | 70.6% | 87.7% | 85.2% | 80.2% | 59.8% | 69.7% | 77.9% |
| N#Cc1ccc([C@H]2CCc3cncn32)c(F)c1 | 103% and 100% | 88.2% | 100% | 113% | 99.5% | 101% | 95.9% | 94.6% |
| COC(=O)C=Cc1ccc(O)c(OC)c1 [Ferulic acid methyl ester] | 106% and 99.9% | 108% | 95.4% | 104% | 105% | 104% | 104% | 104% |
| Cc1ccc(-n2nc(C(C)(C)C)cc2NC(=O)Nc2ccc(OCCN3CCOCC3)c3ccccc23)cc1 [BIRB 796 (Doramapimod)] | 80.2% and 83.8% | 92.3% | 81.8% | 104% | 81.4% | 88.1% | 93.7% | 101% |
| CCCCCCCC/C=C\CCCCCCCCCCCC(=O)O [Erucic acid] | 99.7% and 96.1% | 103% | 101% | 107% | 104% | 107% | 100% | 110% |
| C=C1C[C@@]23CC[C@H]4[C@@](C)(CCC[C@@]4(C)C(=O)O)[C@@H]2CC[C@@H]1C3 [Kaurenoic acid] | 105% and 103% | 107% | 105% | 101% | 112% | 103% | 104% | 106% |
| O=c1cc(-c2ccc(O)c(O)c2)oc2cc(O)cc(O)c12 [Luteolin] | 90.8% and 84.6% | 85.5% | 65.7% | 82.6% | 53% | 57% | 67.3% | 58.9% |
| CC1CCCCCCCCCCCCC(=O)C1 (stereo unspecified) [Muscone] | 91.4% and 89.5% | 87.4% | 87.1% | 97.1% | 90.6% | 89.2% | 82% | 90.7% |
| Cc1nc(Nc2ccc(F)cc2)nc(N2CCc3ccccc3C2C)c1C (stereo unspecified) [Revaprazan Hydrochloride] | 66.5% and 73.7% | 68.7% | 67.6% | 56.4% | 63.3% | 72.5% | 75% | 67.2% |
| NS(=O)(=O)NCCNc1nonc1/C(=N/O)Nc1ccc(F)c(Br)c1 | 97.2% and 102% | 95.5% | 102% | 104% | 103% | 100% | 106% | 109% |
| CN(CC(=O)N(Cc1ccc(C2CCCCC2)cc1)c1ccc(C(=O)O)cc1)S(=O)(=O)c1c(F)c(F)c(F)c(F)c1F | 10.6% and 6.35% | 7.31% | 10.3% | 2.43% | 0.37% | 0.15% | 0.12% | 0.08% |
| COc1cc(-c2coc3cc4c(c(OC)c3c2=O)OCO4)cc(OC)c1OC [Irisflorentin] | 93.9% and 96.7% | 93.6% | 89.8% | 96.8% | 96.8% | 97.9% | 81.6% | 90.9% |
| Cc1ccn[nH]1 [3-Methylpyrazole] | 112% and 104% | 103% | 107% | 110% | 99.3% | 105% | 95.4% | 106% |
| COc1cccc(-c2c(C)n(Cc3c(F)cccc3C(F)(F)F)c(=O)n(C[C@H](NCCCC(=O)O)c3ccccc3)c2=O)c1F [Elagolix Sodium] | 97% and 93% | 96.3% | 104% | 115% | 99% | 101% | 110% | 104% |
| C[C@@H]1CN(c2c(F)c(N)c3c(=O)c(C(=O)O)cn(C4CC4)c3c2F)C[C@H](C)N1 [Sparfloxacin] | 103% | 108% | 99.7% | 104% | 101% | 106% | 109% | 105% |

| SMILES | cell viability ([1]; SRSF2 genotype: SRSF2 P95H/wt) | cell viability ([1]; SRSF2 genotype: SRSF2 wt/wt) | cell viability ([2]; SRSF2 genotype: SRSF2 P95H/wt) | cell viability ([2]; SRSF2 genotype: SRSF2 wt/wt) | cell viability ([3]; SRSF2 genotype: SRSF2 P95H/wt) | cell viability ([3]; SRSF2 genotype: SRSF2 wt/wt) | cell viability ([4]; SRSF2 genotype: P95H/wt) | cell viability ([4]; SRSF2 genotype: wt/wt) |
| --- | --- | --- | --- | --- | --- | --- | --- | --- |
| O=C(NCCO)c1cccc(-c2cc(Nc3ccc(OC(F)(F)F)cc3)ncn2)c1 | 12.1% and 23% | 20.1% | 69.5% | 76.6% | 93.2% | 91.3% | 65% | 72.3% |
| COC(=O)C1(C)CCC2(C(=O)O)CCC3(C)C(=CCC4C5(C)CC(O)C(O)C(C)(CO)C5CCC43C)C2C1 (stereo unspecified) [Phytolaccagenin] | 108% | 113% | 111% | 103% | 111% | 111% | 105% | 98.5% |
| CCCCCCOc1cc(C)c(O)c(C)c1C [HTHQ(1-O-Hexyl-2,3,5-trimethylhydroquinone)] | 93.5% and 93.8% | 106% | 89.1% | 96% | 91.1% | 102% | 98.7% | 107% |
| CCCCc1nc(Cl)c(CO)n1Cc1ccc(-c2ccccc2-c2nnn[nH]2)cc1 [Losartan potassium] | 106% and 103% | 104% | 103% | 114% | 104% | 104% | 102% | 106% |
| COc1ccc(OC)c(C2C(C#N)=C(N)Oc3n[nH]c(-c4ccc5ccccc5c4)c32)c1 (stereo unspecified) | 104% and 111% | 105% | 98.9% | 99% | 98.7% | 102% | 105% | 106% |
| CCN(CC)c1ccc2cc(C(=O)O)c(=O)oc2c1 [7-(Diethylamino)coumarin-3-carboxylic acid] | 112% and 101% | 105% | 95.4% | 108% | 98% | 110% | 100% | 103% |
| OC[C@H]1O[C@@H](Oc2c(O)cc(O)cc2/C=C/c2ccc(O)cc2)[C@H](O)[C@@H](O)[C@@H]1O [Astragalus polyphenols] | 91% and 89.8% | 88.5% | 82.9% | 96.1% | 67.9% | 80.4% | 76.8% | 84.5% |
| COc1ccc(-c2oc3c(CC=C(C)C)c(O[C@@H]4O[C@H](CO)[C@@H](O)[C@H](O)[C@H]4O)cc(O)c3c(=O)c2O[C@@H]2O[C@@H](C)[C@H](O)[C@@H](O)[C@H]2O[C@@H]2O[C@@H](C)[C@H](O)[C@@H](O)[C@H]2O)cc1 [Epmedin C] | 104% and 108% | 106% | 100% | 103% | 107% | 105% | 103% | 107% |
| O=C(c1ccc(/C=C/c2n[nH]c3ccccc23)cc1)N1CCNCC1 | 42.2% and 62.9% | 27.7% | 38.9% | 36.2% | 2.78% | 7.69% | 7.33% | 14.9% |
| CCOc1ccccc1OCCN[C@H](C)Cc1ccc(OC)c(S(N)(=O)=O)c1 [Tamsulosin] | 100% and 96% | 90.7% | 85.2% | 103% | 97.5% | 98% | 87.4% | 105% |
| Cn1cc(C2=C(c3ccc(Cl)cc3Cl)C(=O)NC2=O)c2ccccc21 | 97.9% and 94.8% | 94.2% | 94.7% | 105% | 103% | 99.1% | 95.8% | 107% |
| N#CC(=Cc1ccc(-c2cc(Cl)ccc2Cl)o1)C(=O)Nc1cccc2ncccc12 | 101% and 104% | 91.8% | 99.1% | 99.8% | 116% | 112% | 88.3% | 92% |
| CONC(=O)c1ccccc1Nc1cc(Nc2cc(C)nn2C(C)C)ncc1Cl | 91.8% and 101% | 105% | 93.2% | 101% | 82.9% | 102% | 95.8% | 103% |
| CC(C)N(CCCCOCC(=O)NS(C)(=O)=O)c1cnc(-c2ccccc2)c(-c2ccccc2)n1 [Selexipag] | 110% and 100% | 100% | 97% | 109% | 97.6% | 98.2% | 96.9% | 109% |
| COc1ccc(/C=C/C(=O)Nc2ccccc2C(=O)O)cc1OC | 98.1% and 98% | 98.1% | 108% | 102% | 98.9% | 100% | 113% | 102% |
| C[C@@]1(F)[C@H](O)[C@@H](CO)O[C@H]1n1ccc(=O)[nH]c1=O [2'-deoxy-2'-fluoro-2'-C-methyluridine] | 93.6% and 89.6% | 89.8% | 87.2% | 101% | 87.2% | 91.3% | 86.6% | 104% |
| COc1ccc(-c2coc3cc(O)cc(O)c3c2=O)cc1 [Biochanin A (4-Methylgenistein)] | 97.6% and 85.7% | 85.2% | 79.3% | 90% | 96.5% | 91.3% | 82.5% | 79.5% |
| CCOc1cc([C@@H](CS(C)(=O)=O)N2C(=O)c3cccc(NC(C)=O)c3C2=O)ccc1OC | 102% and 98.7% | 94.5% | 99.5% | 92.5% | 98% | 94.9% | 90.1% | 94.7% |
| Cn1nnc(-c2ccc3c(c2)[nH]c2nc(Cc4ccccc4)nc(NC4CCC(N)CC4)c23)n1 (stereo unspecified) | 0.17% | 0.16% | 0.14% | 0.19% | 0.11% | 0.13% | 0.18% | 0.13% |
| Cn1cc(C[C@@H](N)C(=O)O)c2ccccc21 [Indoximod (NLG-8189)] | 95.8% and 103% | 95.7% | 98.4% | 103% | 103% | 98.9% | 102% | 104% |
| CC(C)C[C@H](NC(=O)[C@@H](NC(=O)c1cccc(-c2ccccc2)n1)[C@@H](C)O)B(O)O | 2.12% and 2.65% | 3.78% | 0.85% | 2.98% | 0.49% | 0.44% | 0.41% | 2.11% |
